For 17 sequences, binding signal results are on record in PMC11006913.

What all share (test): PBM; 200 nM protein, PBS
Holding throughout (conditions): dsDNA, one strand shown

Assay [1] deals with SHOX (Homo sapiens, UniProt O15266 103-189).
The target of assay [2] is SHOX (Homo sapiens, UniProt O15266 103-189, R173C).
Assay [3] concerns the target HOXB9 (Homo sapiens, UniProt P17482 171-250, T197M).
Assay [4] addresses HOXB9 (Homo sapiens, UniProt P17482 171-250).
In assay [5] the target is HOXB9 (Homo sapiens, UniProt P17482 171-250, R186Q).
A further assay has as its target T1, VENTX (Homo sapiens, UniProt O95231 78-163).
T1 sequence: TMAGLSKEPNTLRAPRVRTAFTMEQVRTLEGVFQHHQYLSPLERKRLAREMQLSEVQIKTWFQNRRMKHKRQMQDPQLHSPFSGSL

Assay [6] addresses HOXA7 (Homo sapiens, UniProt P31268 116-202).
The target of assay [7] is HOXB6 (Homo sapiens, UniProt P17509 132-218, K202E).
In assay [8] the target is HOXA7 (Homo sapiens, UniProt P31268 116-202, W177C).
The target of assay [9] is HOXB6 (Homo sapiens, UniProt P17509 132-218).
Assay [10] concerns the target HOXC10 (Homo sapiens, UniProt Q9NYD6 254-340).
The target in assay [11] is HOXD13 (Homo sapiens, UniProt P35453 263-343, T313R).
For assay [12], the target named is HOXD13 (Homo sapiens, UniProt P35453 263-343).
The target in assay [13] is HOXC10 (Homo sapiens, UniProt Q9NYD6 254-340, K271E).
The target of assay [14] is HOXD13 (Homo sapiens, UniProt P35453 263-343, T313A).
A further assay addresses T2, PAX4 (Homo sapiens, UniProt O43316 9-242, R200K).
T2 sequence: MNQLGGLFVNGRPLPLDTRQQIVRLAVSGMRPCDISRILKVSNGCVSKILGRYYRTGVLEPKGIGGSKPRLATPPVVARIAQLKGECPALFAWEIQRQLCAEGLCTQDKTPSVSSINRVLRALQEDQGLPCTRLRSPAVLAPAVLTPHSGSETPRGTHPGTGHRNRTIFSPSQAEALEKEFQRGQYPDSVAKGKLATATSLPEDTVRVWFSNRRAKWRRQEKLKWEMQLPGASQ

The target in assay [15] is HOXC9 (Homo sapiens, UniProt P31274 178-260, K195R).
Assay [16] concerns the target HOXC9 (Homo sapiens, UniProt P31274 178-260, R193K).
The target in assay [17] is HOXC9 (Homo sapiens, UniProt P31274 178-260, R222W).
Assay [18] deals with HOXC9 (Homo sapiens, UniProt P31274 178-260).
Chain of HOXC9 (Homo sapiens, UniProt P31274 178-260) (P31274 178-260): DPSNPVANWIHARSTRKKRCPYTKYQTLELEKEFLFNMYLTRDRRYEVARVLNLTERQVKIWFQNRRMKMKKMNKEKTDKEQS

Chain of HOXC10 (Homo sapiens, UniProt Q9NYD6 254-340) (Q9NYD6 254-340): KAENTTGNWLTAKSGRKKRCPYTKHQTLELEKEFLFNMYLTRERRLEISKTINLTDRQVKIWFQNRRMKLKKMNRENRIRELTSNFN
Chain of HOXB9 (Homo sapiens, UniProt P17482 171-250) (P17482 171-250): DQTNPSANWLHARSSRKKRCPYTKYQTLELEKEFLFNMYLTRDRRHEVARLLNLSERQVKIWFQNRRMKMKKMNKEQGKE
Chain of HOXD13 (Homo sapiens, UniProt P35453 263-343, T313R) (P35453 263-343 T313R): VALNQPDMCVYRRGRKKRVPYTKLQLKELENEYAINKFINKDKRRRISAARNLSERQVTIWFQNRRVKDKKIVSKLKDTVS
Chain of HOXB9 (Homo sapiens, UniProt P17482 171-250, T197M) (P17482 171-250 T197M): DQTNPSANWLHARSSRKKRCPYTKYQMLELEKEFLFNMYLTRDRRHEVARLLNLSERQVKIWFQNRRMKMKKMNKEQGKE
Chain of SHOX (Homo sapiens, UniProt O15266 103-189, R173C) (O15266 103-189 R173C): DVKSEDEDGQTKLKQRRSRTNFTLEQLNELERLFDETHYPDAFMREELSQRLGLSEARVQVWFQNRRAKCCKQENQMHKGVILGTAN
Chain of HOXC10 (Homo sapiens, UniProt Q9NYD6 254-340, K271E) (Q9NYD6 254-340 K271E): as the sequence (Q9NYD6 254-340) above, with K18E counted along it
Chain of HOXA7 (Homo sapiens, UniProt P31268 116-202, W177C) (P31268 116-202 W177C): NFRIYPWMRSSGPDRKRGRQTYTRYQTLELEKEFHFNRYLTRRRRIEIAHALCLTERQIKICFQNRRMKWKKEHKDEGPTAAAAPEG
Chain of HOXA7 (Homo sapiens, UniProt P31268 116-202) (P31268 116-202): as the sequence (P31268 116-202 W177C) above, with C62W counted along it
Chain of HOXB9 (Homo sapiens, UniProt P17482 171-250, R186Q) (P17482 171-250 R186Q): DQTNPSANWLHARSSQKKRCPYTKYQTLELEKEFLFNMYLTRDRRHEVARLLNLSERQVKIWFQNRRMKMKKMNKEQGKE
Chain of HOXD13 (Homo sapiens, UniProt P35453 263-343) (P35453 263-343): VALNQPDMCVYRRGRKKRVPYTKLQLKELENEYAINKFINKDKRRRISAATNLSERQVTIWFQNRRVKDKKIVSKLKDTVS
Chain of HOXB6 (Homo sapiens, UniProt P17509 132-218, K202E) (P17509 132-218 K202E): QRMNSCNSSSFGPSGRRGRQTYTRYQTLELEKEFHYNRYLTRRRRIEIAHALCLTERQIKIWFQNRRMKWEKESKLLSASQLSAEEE
Chain of HOXB6 (Homo sapiens, UniProt P17509 132-218) (P17509 132-218): as the sequence (P17509 132-218 K202E) above, with E71K counted along it
Chain of HOXD13 (Homo sapiens, UniProt P35453 263-343, T313A) (P35453 263-343 T313A): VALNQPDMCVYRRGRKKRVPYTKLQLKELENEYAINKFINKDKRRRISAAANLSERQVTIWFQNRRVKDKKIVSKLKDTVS
Chain of SHOX (Homo sapiens, UniProt O15266 103-189) (O15266 103-189): as the sequence (O15266 103-189 R173C) above, with C71R counted along it
Chain of HOXC9 (Homo sapiens, UniProt P31274 178-260, R222W) (P31274 178-260 R222W): as the sequence (P31274 178-260) above, with R45W counted along it
Chain of HOXC9 (Homo sapiens, UniProt P31274 178-260, K195R) (P31274 178-260 K195R): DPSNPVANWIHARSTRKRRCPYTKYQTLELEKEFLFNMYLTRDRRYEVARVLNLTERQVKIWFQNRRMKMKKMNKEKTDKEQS
Chain of HOXC9 (Homo sapiens, UniProt P31274 178-260, R193K) (P31274 178-260 R193K): as the sequence (P31274 178-260) above, with R16K counted along it

Turning to GACTCGGC, the binding signal in the assay with SHOX [1] was 7.16 upbm affinity estimate (log intensity, higher = more binding, comparable within an allelic series); with SHOX [2], 7.19 upbm affinity estimate (log intensity, higher = more binding, comparable within an allelic series).

Regarding CGGGAGAG, the binding signal with SHOX [1] was 6.89 upbm affinity estimate (log intensity, higher = more binding, comparable within an allelic series); in the assay with HOXB9 [3], 8.56 upbm affinity estimate (log intensity, higher = more binding, comparable within an allelic series); with HOXB9 [4] it was 8.56 upbm affinity estimate (log intensity, higher = more binding, comparable within an allelic series); with SHOX [2] it was 7.16 upbm affinity estimate (log intensity, higher = more binding, comparable within an allelic series); with HOXB9 [5] it was 8.56 upbm affinity estimate (log intensity, higher = more binding, comparable within an allelic series).

As to CAGGGGGC, the binding signal with SHOX [1] was 7.1 upbm affinity estimate (log intensity, higher = more binding, comparable within an allelic series); in the assay with VENTX, 8.14 upbm affinity estimate (log intensity, higher = more binding, comparable within an allelic series); with SHOX [2] it was 7.01 upbm affinity estimate (log intensity, higher = more binding, comparable within an allelic series).

CTTAATGA: the binding signal is 11.3 upbm affinity estimate (log intensity, higher = more binding, comparable within an allelic series) in the assay with HOXA7 [6]; 9.94 upbm affinity estimate (log intensity, higher = more binding, comparable within an allelic series) in the assay with HOXB6 [7]; 8.84 upbm affinity estimate (log intensity, higher = more binding, comparable within an allelic series) with HOXA7 [8]; 11.6 upbm affinity estimate (log intensity, higher = more binding, comparable within an allelic series) with HOXB6 [9].

Take GGCCCCCC: the binding signal with HOXB9 [3] was 8.33 upbm affinity estimate (log intensity, higher = more binding, comparable within an allelic series); with HOXB9 [4], 8.39 upbm affinity estimate (log intensity, higher = more binding, comparable within an allelic series); with HOXB9 [5], 8.36 upbm affinity estimate (log intensity, higher = more binding, comparable within an allelic series).

On to CGCCGCCG, for which the binding signal was 8.3 upbm affinity estimate (log intensity, higher = more binding, comparable within an allelic series) in the assay with VENTX; 8.5 upbm affinity estimate (log intensity, higher = more binding, comparable within an allelic series) in the assay with HOXA7 [6]; 10 upbm affinity estimate (log intensity, higher = more binding, comparable within an allelic series) in the assay with HOXC10 [10]; 9.36 upbm affinity estimate (log intensity, higher = more binding, comparable within an allelic series) with HOXD13 [11]; 9.39 upbm affinity estimate (log intensity, higher = more binding, comparable within an allelic series) with HOXD13 [12]; 10 upbm affinity estimate (log intensity, higher = more binding, comparable within an allelic series) with HOXC10 [13]. The binding signal with HOXD13 [14] is 9.5 upbm affinity estimate (log intensity, higher = more binding, comparable within an allelic series); with HOXA7 [8] it was 8.25 upbm affinity estimate (log intensity, higher = more binding, comparable within an allelic series).

As for CGCAGACC, in the assay with VENTX, the binding signal was 7.99 upbm affinity estimate (log intensity, higher = more binding, comparable within an allelic series).

GCCGCCGC: in the assay with VENTX, the binding signal was 7.88 upbm affinity estimate (log intensity, higher = more binding, comparable within an allelic series).

Consider CCTGACCC, for which the binding signal with HOXB9 [3] is 8.77 upbm affinity estimate (log intensity, higher = more binding, comparable within an allelic series); in the assay with HOXB9 [4], 8.65 upbm affinity estimate (log intensity, higher = more binding, comparable within an allelic series); with HOXB9 [5] it was 8.66 upbm affinity estimate (log intensity, higher = more binding, comparable within an allelic series).

With ATTAATCG, the binding signal is 12.5 upbm affinity estimate (log intensity, higher = more binding, comparable within an allelic series) in the assay with VENTX and 11.6 upbm affinity estimate (log intensity, higher = more binding, comparable within an allelic series) with PAX4.

Regarding CTAATGAG, in the assay with VENTX, the binding signal is 12.6 upbm affinity estimate (log intensity, higher = more binding, comparable within an allelic series).

On to TATTAATA, for which the binding signal is 10.1 upbm affinity estimate (log intensity, higher = more binding, comparable within an allelic series) with HOXB9 [3]; 12.6 upbm affinity estimate (log intensity, higher = more binding, comparable within an allelic series) with HOXC9 [15]; 11.2 upbm affinity estimate (log intensity, higher = more binding, comparable within an allelic series) with HOXA7 [6]; 11.7 upbm affinity estimate (log intensity, higher = more binding, comparable within an allelic series) in the assay with PAX4; 10 upbm affinity estimate (log intensity, higher = more binding, comparable within an allelic series) with HOXB6 [7]; 10.9 upbm affinity estimate (log intensity, higher = more binding, comparable within an allelic series) in the assay with HOXD13 [11]. The binding signal is 12.5 upbm affinity estimate (log intensity, higher = more binding, comparable within an allelic series) with HOXC9 [16]; 11.9 upbm affinity estimate (log intensity, higher = more binding, comparable within an allelic series) in the assay with HOXD13 [12]; 12 upbm affinity estimate (log intensity, higher = more binding, comparable within an allelic series) with HOXD13 [14]; 11.1 upbm affinity estimate (log intensity, higher = more binding, comparable within an allelic series) with HOXC9 [17]; 9.08 upbm affinity estimate (log intensity, higher = more binding, comparable within an allelic series) with HOXA7 [8]; 11.7 upbm affinity estimate (log intensity, higher = more binding, comparable within an allelic series) with HOXB6 [9].

Take CCCATTAA: the binding signal with HOXB9 [3] is 10.1 upbm affinity estimate (log intensity, higher = more binding, comparable within an allelic series); with HOXC9 [15], 12.9 upbm affinity estimate (log intensity, higher = more binding, comparable within an allelic series); in the assay with VENTX it was 13.1 upbm affinity estimate (log intensity, higher = more binding, comparable within an allelic series); with HOXA7 [6], 11.8 upbm affinity estimate (log intensity, higher = more binding, comparable within an allelic series); with HOXC10 [10] it was 12.2 upbm affinity estimate (log intensity, higher = more binding, comparable within an allelic series); with HOXB6 [7], 9.99 upbm affinity estimate (log intensity, higher = more binding, comparable within an allelic series). Moreover, the binding signal with HOXB9 [4] is 12.2 upbm affinity estimate (log intensity, higher = more binding, comparable within an allelic series); with HOXC9 [18], 12.9 upbm affinity estimate (log intensity, higher = more binding, comparable within an allelic series); with HOXD13 [11], 10.6 upbm affinity estimate (log intensity, higher = more binding, comparable within an allelic series); with HOXC9 [16] it was 12.9 upbm affinity estimate (log intensity, higher = more binding, comparable within an allelic series); with HOXD13 [12], 11.8 upbm affinity estimate (log intensity, higher = more binding, comparable within an allelic series); in the assay with HOXC10 [13] it was 12.2 upbm affinity estimate (log intensity, higher = more binding, comparable within an allelic series). Besides, the binding signal with HOXD13 [14] is 11.5 upbm affinity estimate (log intensity, higher = more binding, comparable within an allelic series); with HOXB9 [5], 12 upbm affinity estimate (log intensity, higher = more binding, comparable within an allelic series); with HOXC9 [17], 10.9 upbm affinity estimate (log intensity, higher = more binding, comparable within an allelic series); in the assay with HOXA7 [8] it was 8.83 upbm affinity estimate (log intensity, higher = more binding, comparable within an allelic series); with HOXB6 [9] it was 12.3 upbm affinity estimate (log intensity, higher = more binding, comparable within an allelic series).

ACTCATTA: the binding signal in the assay with VENTX was 12.4 upbm affinity estimate (log intensity, higher = more binding, comparable within an allelic series); with SHOX [2] it was 9.29 upbm affinity estimate (log intensity, higher = more binding, comparable within an allelic series).

Regarding CCGCCTAG, the binding signal in the assay with HOXB9 [3] is 8.4 upbm affinity estimate (log intensity, higher = more binding, comparable within an allelic series); in the assay with HOXB9 [4], 8.41 upbm affinity estimate (log intensity, higher = more binding, comparable within an allelic series); in the assay with HOXB9 [5] it was 8.38 upbm affinity estimate (log intensity, higher = more binding, comparable within an allelic series).

Regarding CGTGCCTC, the binding signal was 8.3 upbm affinity estimate (log intensity, higher = more binding, comparable within an allelic series) in the assay with HOXB9 [3]; 10 upbm affinity estimate (log intensity, higher = more binding, comparable within an allelic series) with HOXC10 [10]; 8.93 upbm affinity estimate (log intensity, higher = more binding, comparable within an allelic series) in the assay with HOXB6 [7]; 8.2 upbm affinity estimate (log intensity, higher = more binding, comparable within an allelic series) with HOXB9 [4]; 9.99 upbm affinity estimate (log intensity, higher = more binding, comparable within an allelic series) with HOXC10 [13]; 8.24 upbm affinity estimate (log intensity, higher = more binding, comparable within an allelic series) with HOXB9 [5]. Further, the binding signal with HOXB6 [9] is 8.84 upbm affinity estimate (log intensity, higher = more binding, comparable within an allelic series).

On to CCCCCTCG, for which the binding signal with HOXB9 [3] was 8.45 upbm affinity estimate (log intensity, higher = more binding, comparable within an allelic series); in the assay with HOXB9 [4], 8.63 upbm affinity estimate (log intensity, higher = more binding, comparable within an allelic series); with HOXB9 [5], 8.59 upbm affinity estimate (log intensity, higher = more binding, comparable within an allelic series).
